Reference: PubChem BioAssay (NCI)
The panel holds about 79,000 compounds, 15% with a hit somewhere; the sample as a whole holds those more often. Unmarked numbers belong to inactive results. The source made the active and inactive calls. Cut-off read from the data, not from the text of the source: active = growth inhibition above about 70%; inactive = the rest.

Test: NCI Yeast Anticancer Drug Screen. Data for the CLN2oe strain (AID 163);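 note: 0% = growth of vehicle-only control cultures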
Conditions: S. cerevisiae CLN2oe strain, stronger effect = higher value
Protocol: Growth inhibition of yeast strains with defined genetic alterations is measured as a screen for potential anti-cancer activity. Selected strains with alterations in DNA damage repair or cell cycle control were exposed to compounds and growth inhibition was measured relative to vehicle treated controls. The strain used in this assay is CLN2oe

Row | SMILES | growth inhibition (at 1.2 µM) [%] | growth inhibition (at 3.7 µM) [%] | growth inhibition (at 11.0 µM) | growth inhibition (at 33.0 µM) | growth inhibition (at 100.0 µM)
1 | O=C1c2ccccc2C2CCC1c1ccccc12 (stereo not given) | 2 | -5 | 7% | 59% | 98% (active)
2 | O=S(=O)(O)c1ccc2c(N=Nc3c(O)ccc4ccccc34)cccc2c1 | -1 | -4 | -3% | 14% | 74% (active)
3 | CCCCCC(=O)C(C)(c1nc2n(c1O)/C(=N/C(=O)Nc1ccc(Cl)cc1)N=N2)c1nc2n(c1O)/C(=N/C(=O)Nc1ccc(Cl)cc1)N=N2 | -5 | -8 | -5% | 2% | 27%
4 | O=C1OC(c2ccc(Cl)cc2)Sc2ccccc21 (stereo not given) | 9 | 13 | 27% | 97% (active) | 97% (active)
5 | CCOC(=O)/C=C1\CCCn2c1ncc(C(=O)OCC)c2=O | 3 | 4 | 7% | 12% | 13%
6 | O=C(CCCN1CCC2(CC1)OC(=O)N(c1ccccc1)C2=O)c1ccccc1 | 45 | 63 | 72% (active) | 71% (active) | 76% (active)
7 | Cn1c(COc2ccc(/C=N/NC(=O)CCC(=O)N/N=C/c3ccc(OCc4c[n+]5ccccc5n4C)cc3)cc2)c[n+]2ccccc12 | -5 | -3 | -3% | -5% | 76% (active)
8 | O=C1C=CC(=Nc2ccc3c(c2)Cc2cc(Cl)ccc2-3)O1 | -1 | 3 | 23% | 98% (active) | 97% (active)
